Rows were chosen to be rich in hits. Some 1.9% of all compounds tested hit in one or more screens of this group.
RecA splice inh: Mtb RecA intein splicing inhibition; inhibition, % (concentration not given with the values); cell-free RecA intein splicing, fluorescence; P9WHJ3; 290,000 tested, 0.75% active; in the data active = inhibition above about 30%; inconclusive = no clear call, values can overlap the other calls;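 note: 0% = vehicle wells and 100% = reference inhibitor control wells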
Target sequence (P9WHJ3 whole entry, looked up, canonical isoform): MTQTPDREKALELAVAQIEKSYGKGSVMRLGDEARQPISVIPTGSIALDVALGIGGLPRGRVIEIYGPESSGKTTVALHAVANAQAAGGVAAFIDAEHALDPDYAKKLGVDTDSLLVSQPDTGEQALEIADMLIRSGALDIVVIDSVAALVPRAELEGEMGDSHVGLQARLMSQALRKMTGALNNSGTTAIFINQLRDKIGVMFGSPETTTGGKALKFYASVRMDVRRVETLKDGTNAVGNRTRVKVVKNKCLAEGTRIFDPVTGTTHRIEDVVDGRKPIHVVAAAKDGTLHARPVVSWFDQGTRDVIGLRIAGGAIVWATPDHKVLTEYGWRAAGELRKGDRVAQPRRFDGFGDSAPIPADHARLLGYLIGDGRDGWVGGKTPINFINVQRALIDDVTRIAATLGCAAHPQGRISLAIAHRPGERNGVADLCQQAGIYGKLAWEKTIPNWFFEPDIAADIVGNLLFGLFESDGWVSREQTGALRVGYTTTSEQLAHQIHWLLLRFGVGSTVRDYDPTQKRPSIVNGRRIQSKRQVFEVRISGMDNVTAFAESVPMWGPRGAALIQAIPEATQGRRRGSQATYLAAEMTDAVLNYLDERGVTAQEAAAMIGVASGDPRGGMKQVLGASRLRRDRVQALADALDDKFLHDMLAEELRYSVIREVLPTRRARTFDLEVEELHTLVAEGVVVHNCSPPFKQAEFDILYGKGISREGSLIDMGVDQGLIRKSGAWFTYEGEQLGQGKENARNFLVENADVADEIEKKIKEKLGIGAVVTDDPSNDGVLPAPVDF
BJeLR lethal: kills HRASV12-expressing BJeLR cells; AID 1554; BJeLR (HRASV12) viability, CellTiter-Glo ATP luminescence, 48 h; inhibition, % (concentration not given with the values); 300,000 tested, 0.17% active; in the data active = inhibition above about 50%; inconclusive = no clear call, values can overlap the other calls
PrPC surface inh: reduces human prion protein on the cell surface. P04156. inhibition, % at 13.8 µM. 370,000 tested, 0.43% active. cell surface PrPC, TR-FRET read-out. AID 720596; in the data active = inhibition above about 24%; note: 0% = median of the test wells and 100% = reference compound wells
PriA SSB inh: inhibitors of Klebsiella pneumoniae PriA binding to SSB C-terminal tail. AlphaScreen SSBct-PriA binding, biotinylated peptide. inhibition, % at 33 µM. 430,000 tested, 0.6% active; in the data active = inhibition mostly above about 37%, no sharp cut-off; inactive = mostly below about 20%;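 note: plate controls were negative control peptide for no effect and reference peptide for full effect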
PrP UTR inh: suppresses PrP 5' UTR mRNA reporter expression | cell-based PrP 5' UTR mRNA reporter, plate reader | inhibition, % (concentration not given with the values) | 340,000 tested, 0.35% active | AID 488862; in the data active = inhibition above about 52%; note: 0 = median of the neutral control wells
PfHsp40 rescue: compounds rescuing yeast from Plasmodium falciparum HSP40 toxicity; 340,000 tested, 0.68% active; S. cerevisiae expressing PfHsp40, growth rescue, ATP luminescence; AID 504582; growth rescue, % at 12.5 µM; in the data active = growth rescue above about 28%, passing the limit was not always enough; inconclusive = no clear call, values can overlap the other calls;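 note: yeast W303a lacking pdr1 and pdr3 grown in galactose medium; growth measured after three days at 30 °C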
PrP UTR cherry: prion 5' UTR mRNA inhibition, cherry-pick retest; shares compounds with PrP UTR inh; cell-based prion protein 5' UTR reporter, plate reader; AID 504592; inhibition, % at 2.5 µM; 1,100 tested, 48% active; in the data active = inhibition above about 54%; inconclusive = no clear call, values can overlap the other calls
Starred values were filed as active, the others as inactive; i = inactive; ? = inconclusive; · = not tested or not shown.

SMILES | RecA splice inh | BJeLR lethal | PrPC surface inh | PriA SSB inh | PrP UTR inh | PfHsp40 rescue | PrP UTR cherry
N/C(=N\OC(=O)c1ccccc1Cl)c1ccccn1 | -0.9 | 22.4 | 0.0 | · | 76.1* | 0.4 | 71.1*
O=C(c1ccc2c(c1)OCO2)N(CCc1cccs1)Cc1ccco1 | · | · | · | 0.0 | · | · | ·
COc1ccc(N2CC(NC(=O)Nc3cccc(C)n3)CC2=O)cc1OC (stereo unspecified) | · | · | · | -15.0 | · | · | ·
O=C(NCc1cccnc1-c1ccsc1)c1ccoc1 | · | · | · | 9.0 | · | · | ·
COc1ccc2c(c1)CC(C)CC2=NNC(=O)c1ccco1 (stereo unspecified) | · | · | · | 0.3 | · | · | ·
Cc1nc2ccccn2c1C(=O)NC1CCCc2ccccc21 (stereo unspecified) | -0.8 | 9.9 | 12.0 | -2.5 | 60.2* | -2.3 | ?
CC(=O)N1CCN(C(=O)C(=O)NCC2COC3(CCCCC3)O2)CC1 (stereo unspecified) | · | · | · | 0.0 | · | · | ·
CC(C)S(=O)(=O)c1ccc(CC(=O)N2CCCC(c3nnc(-c4ccc5c(c4)OCO5)o3)C2)cc1 (stereo unspecified) | · | · | · | 0.0 | · | · | ·
O=C(O)c1cccc(-c2noc(-c3cccc(Cl)c3)n2)c1 | · | · | 3.3 | -12.9 | 81.5* | -0.3 | 84.4*
Fc1ccccc1COc1ccc(Br)cc1CNCc1cccnc1 | -0.7 | 5.4 | 4.6 | -3.0 | -10.2 | -1.6 | ·
O=C(NCCc1ccccc1)C(=O)NCC1OCCN1S(=O)(=O)c1ccc2c(c1)OCCO2 (stereo unspecified) | 5.0 | 2.3 | -2.3 | -4.2 | -16.0 | 0.7 | ·
CCN1/C(=C\C=C\C2=[N+](CC)c3ccccc3C2(C)C)C(C)(C)c2ccccc21 | 23.0 | 88.1* | · | -14.0 | 63.2* | 121.1* | 67.1*
O=C(Nc1nccs1)c1c[nH]c(=O)n(Cc2ccco2)c1=O | · | · | · | 3.0 | · | · | ·
COc1cccc(C(=O)Nc2nc(-c3ccccc3)c(-c3ccccc3)o2)c1 | 16.5 | -7.3 | 1.2 | 17.3 | -14.2 | 3.8 | ·
CN(C(=O)COC(=O)c1ccc(Cl)nc1)C1CCS(=O)(=O)C1 (stereo unspecified) | -4.4 | 8.4 | -2.4 | -3.3 | 67.9* | -1.2 | -19.6
O=C(CSc1ccc2ccccc2n1)Nc1cccc(Cl)c1 | · | · | · | -19.0 | · | · | ·
O=C(Nc1cccc(-c2ccc(N3CCCCC3)nn2)c1)C(F)(F)F | -1.4 | 4.1 | 5.7 | 7.6 | 75.0* | -0.1 | 67.6*
CCOC(=O)C1(Cc2ccccc2)CCCN(Cc2ccc(OCC)c(CO)c2)C1 (stereo unspecified) | -0.6 | 6.7 | 3.7 | -14.1 | 52.5* | -0.4 | 4.9
C=CCN1C(=O)C(C)(C)COc2ccc(NC(=O)c3ccc(C)c(C)c3)cc21 | · | · | · | 25.0 | · | · | ·
CCN1C(=O)[C@H]2[C@H]3CN=C(SC)N3[C@@](CC)(C(=O)OC)[C@H]2C1=O | · | · | 4.7 | 5.5 | 66.0* | 0.1 | -11.4
CCn1ccc(C(=O)NCc2ccccc2)n1 | · | · | · | -14.0 | · | · | ·
O=C(O)c1cccc(N/N=C/c2cccs2)c1 | -2.1 | 6.8 | 1.6 | · | 65.2* | 0.3 | 63.5*
CCC1SC(CC)C(=O)N(CC(=O)NCc2ccc(F)cc2)C1=O (stereo unspecified) | -3.2 | 1.9 | 2.8 | 7.3 | 78.1* | -0.5 | -19.3
CC(=O)c1sc(NC(=O)COc2ccccc2)nc1C | -3.6 | -6.8 | 12.1 | 6.7 | -50.1 | 0.3 | ·
CC(=O)c1ccc(N2CCN(C(=O)C3(S(=O)(=O)c4ccc(Cl)cc4)CC3)CC2)cc1 | -1.8 | -1.1 | -4.4 | 6.5 | -5.7 | 5.3 | ·
SMILES | RecA splice inh | BJeLR lethal | PrPC surface inh | PriA SSB inh | PrP UTR inh | PfHsp40 rescue | PrP UTR cherry
CCCCN(C)S(=O)(=O)c1ccc(C(=O)Nc2cnc(-c3cc(OC)ccc3OC)s2)cc1 | · | · | · | 1.0 | · | · | ·
CC(C)N(Cc1cc2ccccc2[nH]c1=O)C(=O)c1cccc([N+](=O)[O-])c1 | 0.7 | -7.8 | -6.5 | -16.4 | 68.2* | -0.9 | -6.8
Cc1ccc(-n2c([S-])c(C(=O)Nc3ccc(OC(F)F)cc3)[n+]3ccc(C(=O)NCCO)cc23)cc1C | -4.2 | -0.5 | -10.5 | 6.7 | 78.2* | 0.9 | -0.2
O=S1(=O)CC(N2CCCCC2)C(N2CCCCC2)C1 (stereo unspecified) | -1.9 | 3.9 | 0.7 | -0.6 | 69.3* | -0.8 | -6.2
COc1cc(C=NNC(=O)c2cccs2)ccc1O | · | · | · | -6.4 | · | · | ·
CCOC(=O)Cc1csc(NC(=O)CSc2ncc(-c3ccccc3)n2C)n1 | · | · | · | -4.0 | · | · | ·
Cc1ccc(N2CCC(CNS(=O)(=O)c3ccccc3Br)CC2)nn1 | · | · | · | -7.0 | · | · | ·
Cc1nnc(NC(=O)CSc2ncc(-c3ccccc3)n2C)s1 | · | · | · | -7.0 | · | · | ·
COc1ccc(C(=O)O/N=C(\N)c2ccccn2)cc1 | -0.3 | -1.5 | 1.0 | i | 88.1* | 0.1 | 93.5*
Cc1ccccc1C(=O)O/N=C(\N)c1ccccc1 | 1.1 | 1.1 | 1.9 | i | 56.1* | -1.0 | 54.9*
N#CC1(Nc2ccc(S(N)(=O)=O)cc2)CCCC1 | · | · | 9.0 | 3.2 | 73.8* | -1.9 | -13.5
CCOC(=O)N1CCN(C(=O)/C(=C/c2ccccc2OC)NC(=O)c2ccccc2)CC1 | -1.1 | 3.3 | -3.5 | -14.1 | -19.4 | -1.5 | ·
CC(C)(C)c1ccc(C(=O)Nc2ccc(CC(=O)O)cc2)o1 | -3.5 | 1.9 | 5.8 | -2.6 | 72.1* | 0.1 | 75.2*
COc1ccc(Cl)cc1C(=O)NCC(c1ccco1)N1CCc2ccccc2C1 (stereo unspecified) | · | · | · | -1.0 | · | · | ·
Clc1ccc(CSc2nnc(-c3ccc4c(c3)OCO4)o2)cc1 | 2.3 | 7.5 | 4.5 | -7.7 | -14.4 | 2.0 | ·
O=C(c1ccc2c3c(cccc13)CC2)C1CCCN(Cc2ccc(OCCO)cc2)C1 (stereo unspecified) | -2.4 | -9.1 | -7.2 | 9.9 | 87.1* | -0.6 | -18.1
COC(=O)c1[nH]c2c(c1C)C(=O)CC(c1cc(OC)ccc1OC)C2 (stereo unspecified) | 2.0 | 15.7 | -9.1 | 4.2 | -16.1 | -0.4 | ·
CN(C(=O)COC(=O)c1cnc(Cl)c(Cl)c1)C1CCS(=O)(=O)C1 (stereo unspecified) | 2.1 | -9.5 | 6.1 | -2.2 | -38.0 | 1.1 | ·
Cc1cc(NC(=O)C(=O)c2c[nH]c3ccccc23)n(-c2nc3c(cnn3-c3ccccc3)c(=O)[nH]2)n1 | · | · | · | -12.0 | · | · | ·
COc1ccc2c(c1OC)c(=O)n1c3ccc(OC(C)C(=O)NCCCN4CCOCC4)cc3c3ccnc2c31 (stereo unspecified) | -238.0 | -1.1 | · | 21.1 | 54.2* | -0.4 | 7.5
CN(C)c1ccc(/C=C/c2ccc3ccccc3n2)cc1 | -0.4 | 71.3* | · | -5.5 | 84.2* | -2.1 | ?
CC(=O)OCC(=O)Nc1c(C)cccc1C | · | 13.0 | -1.1 | -15.8 | 30.8 | 1.4 | ·
COc1cccc(N2CCN(c3nc(C)c(C)c(=O)[nH]3)CC2)c1 | -4.3 | -0.9 | 9.9 | -23.1 | -39.9 | 0.6 | ·
O=C(Nc1nnc(C2CCCO2)o1)c1cc2ccccc2o1 (stereo unspecified) | · | · | · | 21.0 | · | · | ·
Cn1cccc1/C=C1\SC(=Nc2ccc(O)cc2)NC1=O | 1.1 | 62.3* | 2.5 | 11.6 | 68.8* | 0.5 | 82.3*
O=c1[nH]c2cc([N+](=O)[O-])ccc2c2ccc([N+](=O)[O-])cc12 | · | · | 0.9 | 2.9 | 88.2* | -0.3 | -8.0

From PubChem
